KKLEB tox = CF airway cell cytotoxicity counter-screen; 0.36% of 360,000 active; KKLEB CF airway cells viability, ATPlite luminescence, overnight; stronger effect = lower value; cells stimulated with P. aeruginosa culture filtrate; activity change (cytotoxicity), % at 5 µM;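 active means corrected activity change at or below -50% at 5 µM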
CF NFkB inh = inhibitors of cystic fibrosis induced NF-kB | KKLEB NF-kB-GFP reporter, PAF-induced, GFP fluorescence overnight | 0.86% of 360,000 active | inhibition, % at 5 µM;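 active means at least 50% inhibition at 5 µM, scaled per plate between neutral and stimulator controls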;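 further: PAF is a Pseudomonas aeruginosa culture filtrate used as stimulus; plate controls were PAF-stimulated DMSO wells for no effect and unstimulated DMSO wells for full effect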
Shn3 inh set2 = Schnurri-3 reporter inhibition in Clone20 osteoblasts; Clone20 osteoblast Shn3 3'UTR firefly luciferase, 24 h; inhibition, % at 12.5 µM; 0.52% of 360,000 active; AID 588674;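 active means mean inhibition of at least 75% with every replicate also reaching 75%; inconclusive means mean inhibition at least 75% but some replicate below; inactive means mean inhibition below 75%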;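 further: 0% = median of neutral control wells and 100% = pilot-screen positive control compound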
EWS-Fli inh = inhibitors of EWS/Fli oncoprotein transcriptional activity | A673 NR0B1-luciferase reporter, viability-normalised | inhibition, % at 12.6 µM | 0.67% of 350,000 active;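 active means mean inhibition of at least 50% after viability correction, with every replicate also passing that limit; inconclusive means mean reaches 50% but only one of two replicates passes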;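 further: firefly luciferase signal divided by Alamar Blue viability fluorescence both relative to DMSO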
PAX8 inh HTS = inhibitors of PAX8 transcriptional activity in RMG-I cells | RMG-I TPO-luciferase reporter, SteadyGlo, 24 h | inhibition, % at 12.6 µM | 1.2% of 360,000 active;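 active means mean replicate inhibition at least 60% with every replicate also reaching 60%; inconclusive means only one of the two criteria is met; inactive means mean below 60% and not all replicates reaching 60%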;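 further: luciferase light reporting Pax8 driven TPO promoter activity; plate controls were median of neutral control wells for no effect and mitoxantrone controls for full effect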
LGR2 inh = inhibitors of bursicon-induced Drosophila LGR2 receptor cAMP signaling | HEK293 LGR2, CRE-luciferase, bursicon-stimulated, 4 h | 0.35% of 380,000 active | inhibition, % at 9.99 µM;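 active means drop in luminescence signal, shown as inhibition above about 50% in the replicate tests, limit read from the data, passing the limit was not always enough; inconclusive means probably only some replicates passing the limit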;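 further: agonist challenge used bursicon conditioned medium at about half maximal strength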
Starred values were filed as active, the others as inactive; ? = inconclusive; · = no result shown; ! = not confirmed by another sample. In the library only some 2% were active in any assay of this set; here they are far more common.

SMILES	KKLEB tox	CF NFkB inh	Shn3 inh set2	EWS-Fli inh	PAX8 inh HTS	LGR2 inh
CC(=O)C1=C(O)CC(c2ccccc2)CC1=NCCc1c(C)[nH]c2ccc(C)cc12 (stereo unspecified)	-2.3	0.1	2.6	2.9	-4.7	35.9
CC(=O)N(C)C[C@H]1Oc2cc(-c3ccncc3)ccc2S(=O)(=O)N([C@H](C)CO)C[C@@H]1C	·	·	·	-5.2	·	-8.7
Cc1ccc2nc(-c3ccccc3)cn2c1	5.3	-14.0	84.1	·	·	·
CCOC(=O)CS(=O)(=O)c1ccccc1	14.3	-12.8	-8.7	·	3.1	·
CC(C)CC#Cc1ccc2c(c1)O[C@H](CN(C)Cc1ccc3c(c1)OCO3)[C@H](C)CN([C@@H](C)CO)S2(=O)=O	·	·	·	37.6	·	·
C(#Cc1ccccc1)C[N+]1(CC#Cc2ccccc2)CCCCC1	-9.4	3.9	86.0*	17.3	38.3	-5.5
CC(=O)Oc1ccc(/C=C/c2nc3ccccc3c(=O)o2)cc1	-0.5	2.0	-23.9	37.7	36.6	58.6*
O=C1NC(=S)S/C1=C\c1cc2ccccc2nc1N1CCCCC1	-37.6	54.9*	·	19.2	13.6	6.5
Cc1noc(C)c1S(=O)(=O)Nc1ccc2c(c1)C(=O)N([C@H](C)CO)C[C@@H](C)[C@@H](CN(C)CC1CCCCC1)OCCCC[C@@H](C)O2	·	·	·	1.2	-17.9	9.6
C[C@H](CO)N1C[C@H](C)[C@H](CN(C)C(=O)Nc2ccccc2)Oc2ccc(NC(=O)Nc3ccc(C(F)(F)F)cc3)cc2C1=O	·	·	·	0.4	74.0*	-16.6
COc1ccc(Cc2c(-c3ccc(OC)c(OC)c3)nc3c(C)cc(Br)cn23)c(C)c1	-15.2	-3.7	-3.2	8.1	66.4*	0.7
CCCNC(=O)Nc1ccc2c(c1)C(=O)N(C)[C@@H]1CC[C@H](CC(=O)NC3CCC3)O[C@@H]1CO2	·	·	·	-1.6	8.6	25.2
c1cncc(-c2ccc3ncnc(NCc4cccs4)c3c2)c1	-10.7	6.8	14.9	2.9	11.2	-21.2
COc1ccc(C2=NN(C(=O)c3ccc(Cl)c([N+](=O)[O-])c3)C(c3ccccc3)C2)cc1 (stereo unspecified)	-4.2	-23.2	-7.3	-20.3	8.9	-3.4
CCOc1ccc(-c2cc(CCCC(=O)NCc3ccco3)no2)cc1	5.3	2.4	22.0	71.5*	-1.3	-30.8
COC(=O)[C@H]1[C@H](CO)[C@H]2Cn3c(ccc(-c4ccccc4F)c3=O)[C@H]2N1C(=O)CC1CC1	·	·	·	-0.1	-6.0	17.7
CCCCN1/C(=C/c2ccc3ccccc3[n+]2CC)Sc2ccccc21	3.6	-151.1	89.9*	·	·	·
Cc1cc(C)cc(NC(=O)/C(C#N)=C/c2cn(CC(=O)NCc3ccco3)c3ccccc23)c1	-71.8*	69.8*	73.2	·	16.3	4.8
COc1ccc(C2=Nn3c(nnc3-c3ccccc3Cl)SC2)cc1OCC1CC1	-24.3	39.9	54.4	32.5	55.5	15.3
N#C[C@H]1[C@H](c2ccc(C#Cc3ccccc3F)cc2)[C@H](CO)N1C(=O)C1CCC1	·	·	·	65.6*	87.0*	101.8*
CO[C@@H]1CC[C@@H]2CCN(C)C(=O)[C@H](C)[C@H](OC)CN(C)C(=O)c3cccc(C#N)c3OC[C@@H]1O2	·	·	·	-4.2	-1.0	13.1
CC(C)N(c1ccccc1)c1ccc(NC(=O)CCl)cc1	-85.6*	82.5*	-5.0	13.6	25.7	33.2
C[C@@H]1CCCCO[C@@H](CN(C)S(C)(=O)=O)[C@@H](C)CN([C@H](C)CO)C(=O)c2cc(NS(C)(=O)=O)ccc2O1	·	·	·	-17.9	1.2	12.4
CCCCCCc1cc2cc(S(=O)(=O)c3ccc(F)c(Cl)c3)c(=O)oc2cc1O	-71.8*	59.8*	9.2	·	13.4	14.9
Cc1cc(-c2ccccc2)n(-c2cc(N/N=C/c3ccccc3O)ncn2)n1	-54.4*	74.5*	89.5*	·	71.1*	12.8
O=[N+]([O-])c1ccc(-c2nc(C(Cl)Cl)c3ccccc3n2)cc1	-45.9	32.7	67.4	67.4*	3.0	41.2
Cc1cc(C)c2nc(NC(=O)c3ccc([N+](=O)[O-])o3)sc2c1	-5.6	-29.6	-5.1	-45.4	-28.1	-2.2
C[C@@H]1CCCCO[C@@H](CN(C)Cc2ccncc2)[C@H](C)CN([C@H](C)CO)C(=O)c2cc(NC(=O)Nc3ccc(C(F)(F)F)cc3)ccc2O1	·	·	·	14.0	99.1*	11.0
CCN1CCC(O)(/C=C/c2ccc(C(C)C)cc2)C(C(=O)/C=C/c2ccc(C(C)C)cc2)C1 (stereo unspecified)	-10.0	19.8	82.5	56.4*	63.6*	32.5

Assay outcomes: PubChem, several laboratories
